NPC1 prom act: qHTS Assay for NPC1 Promoter Activators; 320,000 compounds, 2.4% hits; Potency, µM (series often up to 9.22 µM), without a hit: at the highest dose activation, actives largely listed as activators; Huh7 NPC1 promoter luciferase reporter, 24 h; note: % of control where 0% means no effect; nearly all actives have a fitted effect of over 60% in size
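Luminescence read-out of NPC1 promoter-driven luciferase in stably transfected Huh7 cells; compounds delivered in DMSO and left 24 h at 37C, 5% CO2, qHTS titration format.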
SMN2 splice up: qHTS Assay for Enhancers of SMN2 Splice Variant Expression | AID 1458, 2008 | HEK293 SMN2-luciferase splicing reporter, luminescence, 30-36 h | Potency, µM (series often up to 46.1 µM), for the others: top-dose activity change, positive = activation, most hits filed as activators | 210,000 compounds, 2.8% hits; note: % of control where 0% means no effect; nearly all actives have a fitted effect of over 55% in size
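HEK293 cells carry an SMN2 minigene-luciferase reporter in which exon 7 inclusion puts luciferase in frame. Cells were seeded at 2000 cells/well, attached for 10-12 hours, then exposed to compounds for 30-36 hours at 37C before ONE-Glo luminescence.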
ELG1 DNA repair: qHTS screen for small molecules that inhibit ELG1-dependent DNA repair in human embryonic kidney (HEK293T) cells expressing luciferase-tagged ELG1; HEK293T ELG1-luciferase reporter, luminescence, 16 h; DNA damage induced by 5-fluorouridine; Potency, µM (doses to about 46.1 µM), for inactives: top-dose activity change, negative = inhibition, most hits filed as inhibitors; 330,000 compounds, 2.3% hits; note: % is set by controls: 0 for no effect and ±100 for the full control effect; nearly all actives have a fitted effect of over 55% in size
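Luminescence from the luciferase reporter, measured 30 min after ONE-Glo reagent at room temperature, was the read-out. Beforehand, 2,000 cells per well were exposed for 16 hr at 37 °C to 5-fluorouridine together with compound or vehicle.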
FLuc counter: qHTS profiling assay for firefly luciferase inhibitor/activator using purifed enzyme and Km concentrations of substrates (counterscreen for miR-21 project). Potency, µM (titrated, usually from 57.5 µM), without a hit: top-dose activity change, negative = inhibition, usual class: inhibitors. 360,000 compounds, 6.9% hits. purified FLuc, Km substrates, luminescence inhibition. AID 588342, 2011. Luciferin 4-monooxygenase (Photinus pyralis), P08659;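 note: plate controls were vehicle for no effect and reference inhibitor for full effect; nearly all actives have a fitted effect of over 55% in size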
Target sequence (P08659 whole entry, looked up): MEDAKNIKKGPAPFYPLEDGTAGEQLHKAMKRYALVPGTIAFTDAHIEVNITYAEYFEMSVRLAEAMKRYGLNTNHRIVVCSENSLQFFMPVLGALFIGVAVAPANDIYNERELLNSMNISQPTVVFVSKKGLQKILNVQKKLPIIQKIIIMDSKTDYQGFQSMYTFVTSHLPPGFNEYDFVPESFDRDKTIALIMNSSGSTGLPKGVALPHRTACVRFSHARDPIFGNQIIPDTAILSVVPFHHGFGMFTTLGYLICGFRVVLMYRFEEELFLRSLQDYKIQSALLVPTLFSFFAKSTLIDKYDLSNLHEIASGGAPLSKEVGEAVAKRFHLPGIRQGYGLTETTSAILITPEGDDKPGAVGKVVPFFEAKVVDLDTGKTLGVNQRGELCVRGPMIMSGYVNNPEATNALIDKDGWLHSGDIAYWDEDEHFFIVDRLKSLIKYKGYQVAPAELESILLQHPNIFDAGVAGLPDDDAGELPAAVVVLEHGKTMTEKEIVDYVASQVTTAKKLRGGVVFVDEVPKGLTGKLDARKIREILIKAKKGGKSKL
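Biochemical qHTS of compounds, final roughly 60 µM downward over six points, against 10 nM purified firefly luciferase using Km concentrations of substrates (10 uM D-luciferin, 10 uM ATP) in Tris acetate pH 7.5 buffer; luminescence output.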
Rab9 promoter act: qHTS Assay for Rab9 Promoter Activators; 320,000 compounds, 2.8% hits; Potency, µM (doses to about 9.22 µM), for inactives: top-dose activation, negative = inhibition, hits mostly activators; Huh7 Rab9 promoter-luciferase reporter, luminescence, 24 h; note: % of control where 0% means no effect; nearly all actives have a fitted effect of over 60% in size
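Luminescence read-out: Huh7 cells stably expressing Rab9-luciferase, treated 24 h with compound at 37 °C, then lysed with luciferase reagent for 10 min at ambient before reading.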
ELG1 genotoxic: qHTS screen for small molecules that induce genotoxicity in human embryonic kidney (HEK293T) cells expressing luciferase-tagged ELG1; HEK293T ELG1-luciferase reporter, luminescence, 16 h; Potency, µM (titrated, usually from 46 µM), for inactives: at the top dose activity change, positive = activation, usual class: activators; 330,000 compounds, 1.3% hits; note: % of control where 0% means no effect; nearly all actives have a fitted effect of over 60% in size
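Genotoxic stress is detected as increased luminescence from luciferase-tagged ELG1 in HEK293T cells, measured with ONE-Glo after a 16 hr treatment at 37 °C.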
* = called active by the depositor; ? = inconclusive; · = not tested or not shown. An excerpt weighted towards active compounds, which were near 9.2% of everything screened. Calls come from the whole dose curve; as a rule, active = well fitted curve in the direction sought with a large enough effect; inconclusive = small, poorly fitted or top-dose-only effect, or another doubt; inactive = no such curve, though single readings can be large; an effect the other way counts as inactive or inconclusive. Potency is the fitted concentration of half-maximal effect.

SMILES | NPC1 prom act | SMN2 splice up | ELG1 DNA repair | FLuc counter | Rab9 promoter act | ELG1 genotoxic
C/C(=N\Nc1nc(N)cc(Cl)n1)c1cccc([N+](=O)[O-])c1 | 21% | -5% | 18% | ? | 15% | 0%
c1ccc(CN2OCC3Cn4c(nc5ccccc54)C32)cc1 (stereo unspecified) | -3% | · | ? | -1% | -5% | 3%
CCc1ccccc1-n1nnc(-c2ccccc2)n1 | 5% | · | -6% | 2% | 8% | -2%
c1ccc(CN2CCC(=NNc3nc4ccccc4[nH]3)CC2)cc1 | -2% | 5% | 1% | 19µM* | 0% | 2%
CCC1CCC(C(=O)NC(CCSC)C(=O)NCCN(CC(C)C)CC(C)C)CC1 (stereo unspecified) | -2% | -2% | 1% | -2% | -1% | 7%
O=c1c2ccccc2nc2sc(Nc3ccc(F)cc3)nn12 | 2µM* | · | ? | ? | ? | 10µM*
Cc1cccc(C(=O)Nc2ccc3ccccc3c2)c1 | ? | · | ? | 2.4µM* | 0.63µM* | ?
CC1(C)Cc2c(C#N)c(SCC(=O)c3ccccc3)nc(N3CCOCC3)c2CO1 | 2% | -1% | 1.3µM* | -18% | 2% | -8%
COc1ccc(NC(=O)CCNC(=O)Cn2ccc3ccccc3c2=O)cc1OC | -6% | · | -2% | -2% | -1% | 0%
O=C(c1ccccc1)n1ccc(-c2cccs2)n1 | 12% | · | 6% | 6µM* | -1% | 0%
O=C(N/N=C/c1ccoc1)c1ccccc1O | 2% | · | 18% | 11µM* | -2% | ?
NC(=O)C1(NC(=O)[C@@H]2CC3(CC(c4cccc(NC(=O)[C@@H]5CCC(=O)N5)c4)=NO3)CN2C(=O)c2ccccc2)CC1 (stereo partly specified) | 2.2µM* | -10% | 14% | -2% | 6% | 0%
O=C(c1cc(-c2cccs2)nc2ccccc12)N1CCN(c2ccccc2O)CC1 | 5% | -66% | ? | 21µM* | 18% | -10%
O=C(COc1ccccc1Cl)Nc1ccc2c(c1)OCCO2 | 4µM* | · | ? | 4.8µM* | 1.6µM* | 4.1µM*
O=C(c1cccc(Cl)c1)N(Cc1ccco1)C1CCS(=O)(=O)C1 (stereo unspecified) | -3% | · | -3% | 1% | 0% | 4%
CCOc1ccc(C(c2c(O)cc(C)n(CCOC)c2=O)N2CCC(C)CC2)cc1 (stereo unspecified) | · | · | · | -7% | · | ·
COc1cc(CNCc2ccccn2)ccc1OCc1ccc(Cl)c(Cl)c1 | 11% | 7% | ? | 17µM* | 13% | 10%
Cc1ccc(NC(=O)CC2CCCC2)c(Br)c1 | ? | · | ? | 15µM* | ? | ?
CC(C)(C)[C@@H]1C=C(C(=O)Nc2ccccc2)O[C@H](OCc2ccc(CO)cc2)C1 | 5% | · | 7.3µM* | ? | 5% | 0%
COc1ccc(C(=O)c2ccc(CC(=O)O)s2)cc1 | -3% | -7% | 15% | 12µM* | -3% | 2%
O=C(Nc1ccc2c(c1)OCO2)c1noc2c1CCCCC2 | 0.56µM* | 5.6µM* | ? | 2.1µM* | 0.45µM* | ?
COc1cc(/C=C(\C#N)C(=O)N2CCc3ccccc32)ccc1O | -1% | · | 11% | 17µM* | -7% | 0%
CCCN(C(=O)c1ccc(OCC(C)C)cc1)c1c(N)n(Cc2ccccc2)c(=O)[nH]c1=O | -5% | · | 0% | -3% | -3% | 1%
Cc1ccc(CSc2nnc3ccc(-c4ccncc4)nn23)cc1 | 1% | 4% | -7% | -15% | 2% | 0%
COC(=O)c1cc(NC(=O)Cn2nc(-c3ccc(C)c(C)c3)ccc2=O)cc(C(=O)OC)c1 | · | · | · | -1% | · | ·
SMILES | NPC1 prom act | SMN2 splice up | ELG1 DNA repair | FLuc counter | Rab9 promoter act | ELG1 genotoxic
Cc1ccccc1Nc1nnc(SCC2CCCCO2)s1 (stereo unspecified) | 0.71µM* | 11µM* | ? | 2.4µM* | 2.8µM* | ?
CCOC(=O)c1cnc(SCc2ccc(C)cc2)nc1N | ? | 11µM* | ? | 17µM* | 23% | 23µM*
O=C(CCS(=O)(=O)c1ccccc1)Nc1nc2cc3c(cc2s1)OCO3 | 22% | · | ? | 13µM* | 19% | 10%
O=C(Oc1ccc(-c2ccccc2)cc1)N1CCCCC1 | · | ? | · | 8.5µM* | · | ·
Cc1ccc(NCC(=O)N/N=C\C(Br)=C\c2ccccc2)cc1 | -2% | 9% | 12% | 7% | 3% | 5%
CCN(CC)c1ccc(/C=C(/C#N)c2nc3ccc(C)cc3[nH]2)c(OC(C)C)c1 | -2% | -1% | ? | 5.4µM* | -2% | -5%
CCOC(=O)C1CCCN(c2ncnc3c2cnn3-c2ccc(OC)cc2)C1 (stereo unspecified) | ? | 11µM* | ? | ? | ? | 5.2µM*
CN(CC(=O)Nc1cc(S(=O)(=O)N2CCOCC2)ccc1Cl)C1CCS(=O)(=O)C1 (stereo unspecified) | -2% | -4% | 6% | -2% | 1% | 0%
CCC(C)N1C(=O)S/C(=C/c2ccc(N3CCOCC3)cc2C)C1=O (stereo unspecified) | ? | -16% | ? | 7.6µM* | ? | 15%
N#CC1=C2SCN(c3ccccc3)CN2C(=O)CC1c1c(Cl)cccc1Cl (stereo unspecified) | -1% | 10% | ? | 11µM* | 0% | 0%
C=CCNC(=O)/C(C#N)=C/c1c(N(Cc2ccccc2)Cc2ccccc2)nc2ccccn2c1=O | -4% | -32% | 13µM* | 1% | -8% | -4%
COC(=O)c1ccccc1CON1C(=O)C(C)(C)N(OCc2ccccc2C(=O)OC)C(=O)C1(C)C | 1% | -22% | ? | 2% | 0% | -10%
c1csc(-c2nnc(-c3ccc(N4CCOCC4)cc3)o2)c1 | 0.35µM* | 1.3µM* | ? | 1.2µM* | 0.63µM* | 1.3µM*
CCOc1ccc(Nc2c3ccccc3nc3ccccc23)cc1 | -23% | · | 5.8µM* | -8% | -25% | -7%
CCCNC(=S)Nc1ccc(F)cc1F | -1% | · | 16µM* | 0% | 1% | -8%
CC(C)C(c1nnnn1Cc1cccs1)N1CCN(C(=O)c2ccco2)CC1 (stereo unspecified) | -27% | · | 6.5µM* | 0% | -20% | 6%
COc1ccc(CN(C)C(=O)c2cc(-c3ccc(OC)c(OC)c3)nc3ccccc23)c(OC)c1 | -3% | · | 2% | 1% | 0% | 7%
O=c1cc2c(nn1Cc1ccc(Cl)cc1Cl)-c1ccccc1CC2 | 1% | -32% | -19% | -1% | -4% | -2%
N#Cc1ccccc1CN1C(=O)c2ccccc2S1(=O)=O | 1% | · | 2% | -1% | 0% | -3%
